Experimental data from PubChem BioAssay AID920 (The Scripps Research Institute Molecular Screening Center, 2007).
Hit rate of the full screen: of about 200,000 compounds, about 700 (0.35%) were called active. Only a selection was taken, and actives are over-represented in it overall. Values without a mark were called inactive.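 Rule for the calls: active = inhibition above a set limit, the mean inhibition across all tested compounds plus 3 SD (cut at about 34% in these data); inactive = the rest.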

Test: blockers of IFN-gamma driven STAT1 reporter – cell-based, HTS, luciferase reporter, primary screen (AID 920);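 note: 0% = IFN-gamma with DMSO and 100% = IFN-gamma with 300 µM nifuroxazide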
Conditions: NIH 3T3 STAT1-luciferase reporter, luminescence, at 5.5 µM, hits give high values

| SMILES | inhibition |
| --- | --- |
| COc1ccc(CCn2c(O)c(C=NCCCn3ccnc3)c(=O)[nH]c2=O)cc1OC | -4.43% |
| COc1cccc(-c2nc3ccc(N4CCN(C)CC4)cc3[nH]2)c1 | 63.1% (active) |
| CN(C)/C=C(\C=[N+](C)C)c1[nH]ncc1[N+](=O)[O-] | -9.13% |
| Cc1nc2ccc(N3CCN(C)CC3)cc2nc1C | -26.2% |
| CN1CCN(c2cc(N3CCNCC3)ccc2[N+](=O)[O-])CC1 | 12.4% |
